PINK1 modulator – modulators of PINK1 expression | PINK1 immunofluorescence, high-content cytometry, 24 h | Potency, µM (doses to about 76.6 µM), for inactives: at the highest dose activation (PINK1 increase), most hits filed as activators | 410,000 tested, 0.2% active | AID 624263; active = well fitted activation curve with a large enough effect; inconclusive = small, poorly fitted or top-dose-only effect; cell line not stated here; note: % of control where 0% means no effect; nearly all actives have a fitted effect of over 65% in size
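Readout is PINK1 immunofluorescence, quantified alongside mitochondrial, cell and nuclear markers by laser-scanning microplate cytometry. Cells from a stable line were exposed to compound titrations (5 concentrations) for 24 hours, with CCCP controls.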
Epigenetic derep – derepresses silenced GFP reporter in murine cells | murine LDR cells, GFP reporter derepression, 30 h | Potency, µM (series often up to 53.9 µM), for the others: at the top dose GFP activation, most hits filed as activators | 280,000 tested, 0.2% active; note: % of control where 0% means no effect; nearly all actives have a fitted effect of over 60% in size
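In this reporter-derepression format, murine cells bearing a silenced integrated CMV-GFP locus incubate with test compound (30 h, 37 C), then are washed and imaged; fluorescent objects of 20–120 um count as induced cells.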
HTT cytoprotect – Huntington cell model cytoprotection by ATP luminescence. PC12 HTT-Q103 induced, cytoprotection, ATP luminescence, 40 h. Potency, µM (titrated, usually from 56.4 µM), for inactives: cytoprotection (ATP increase), usual class: activators. 230,000 tested, 0.14% active; note: % of control where 0% means no effect; nearly all actives have a fitted effect of over 45% in size
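Huntington model: PC12 line, ecdysone-inducible HTTQ103 exon1–GFP, tebufenozide 100 nM. Test articles in a dose series. Endpoint luminescence from cellular ATP.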
HttQ103 aggreg – reduces HttQ103-GFP aggregates in PC12 cells | PC12 HttQ103-GFP aggregates, Acumen cytometry, 40 h | Potency, µM (doses to about 46.1 µM), for inactives: top-dose activity change, negative = inhibition, most hits filed as inhibitors | 220,000 tested, 1.1% active | AID 1688; note: % is set by controls: 0 for no effect and ±100 for the full control effect; nearly all actives have a fitted effect of over 60% in size
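Read-out: GFP aggregate count by laser scanning cytometer (488 nm excitation, 500-530 nm emission, 1–25 µm objects >6 SD above background). Cells: PC12, inducible HTTex1-Q103-GFP, 100 nM tebufenozide; compounds titrated.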
Active calls of the source: *; ? = inconclusive; . = no result shown; [ ] = dose if it differs, or a comment. The full list was thinned out, with hits kept by preference. Unless noted, calls come from the whole dose curve; as a rule, active = well fitted curve in the direction sought with a large enough effect; inconclusive = small, poorly fitted or top-dose-only effect, or another doubt; inactive = no such curve, though single readings can be large; an effect the other way counts as inactive or inconclusive. Potency is the fitted concentration of half-maximal effect.

SMILES	PINK1 modulator	Epigenetic derep	HTT cytoprotect	HttQ103 aggreg
CC(=O)c1ccc(N2CCN(C(=O)c3noc4c3CSc3ccccc3-4)CC2)cc1	11%	.	.	.
O=C(C=Cc1ccc2c(c1)OCO2)C1CC1	2%	.	.	.
Cc1ccc(-c2nc(Nc3ccc(O)cc3)c3ccccc3n2)cc1	4%	.	.	.
COc1cccc(/C=N/Nc2nccnc2Cl)c1O	-2%	1%	-86%[10 µM]	1.3µM*
COc1cc(/C=C(\C#N)c2nc(-c3cc4ccccc4oc3=O)cs2)ccc1O	6%	4.5µM*	-12%[10 µM]	28%
CC(=O)N(Cc1ccc(F)cc1)C1=C(NCCc2ccccc2)C(=O)c2ccccc2C1=O	-1%	2%	-157%	7.1µM*
COCCNC(=O)CSc1cc(-c2ccccc2)c2ccc(OC)cc2n1	4%	-3%	14%[10 µM]	-17%
COc1cc(/C=C(\C#N)c2nc3ccccc3s2)ccc1OCC(=O)Nc1ccccc1	3%	3.2µM*	.	?
Cc1noc(-c2ccc(NC(C)c3ccccc3)c([N+](=O)[O-])c2)n1 (centres undefined)	2%	-5%	.	.
Oc1ccc(Cc2ccccc2)c2cccnc12	4%	.	.	.
COc1ccc(-c2cnc(N)nc2-c2ccc(OC)cc2O)cc1	-2%	0%	?	11µM*
CC1CCc2sc(C(=O)NCC(C)(C)N3CCOCC3)cc2C1 (centres undefined)	1%	.	.	.
O=C1C2C3C=CC(C3)C2C(=O)N1/N=C/c1ccc(-c2ccccc2[N+](=O)[O-])o1 (centres undefined)	4%	-1%	-46%[0.074 µM]	2%
O=c1ccc(-c2nc3ccccc3n2Cc2ccccc2Cl)c[nH]1	5%	1%	-57%	9%
CC(=O)c1cccc(NC(=O)Cc2noc3ccccc23)c1	-1%	0%	.	.
O=c1c2c3nc4ccccc4nc3n(/N=C/c3ccncc3)c2ncn1-c1ccccc1	5%	2%	-3%[10 µM]	-12%[9.22 µM]
CCOC(=O)c1c(C)[nH]c(C)c1S(=O)(=O)N1CCN(c2ccc(F)cc2)CC1	0%	.	.	.
CN(CC(=O)Nc1ccccc1Cl)C1CCCCC1	6%	.	.	.
Cc1csc(NC(=O)c2cc(-c3ccco3)nc3ccccc23)n1	1%	1%	6%[1.9 µM]	11%
COCCn1c(C)cc(C2=NNC(=Nc3ccccc3)SC2)c1C	5%	0%	-20%	6%
CCOC(=O)NC(NC(=S)Nc1ccc(OCC)cc1)C(Cl)(Cl)Cl (centres undefined)	10%	-2%	.	13%
COc1cccc(N(C(=O)CCl)C(C(=O)NCCc2ccccc2)c2cccs2)c1 (centres undefined)	-6%	-1%	-63%[10 µM]	22µM*
Cc1nc2ccccc2cc1OCc1ccc(Cl)cc1	-5%	-1%	.	7.9µM*
CCc1ccc(-c2nc(CSCC(=O)N3CCN(c4ncccn4)CC3)c(C)o2)cc1	3%	0%	-2%	11µM*
COc1ccc(CSC2=C(C#N)C(=O)NC3(CCCCC3)S2)cc1	2%	.	0%[10 µM]	.
SMILES	PINK1 modulator	Epigenetic derep	HTT cytoprotect	HttQ103 aggreg
COc1ccccc1Cn1c(-c2ccccc2OC)nc2ccccc21	-1%	3%	-99%[10 µM]	?
O=C(Nc1cccc(C(F)(F)F)c1)N1CCC(c2nc(-c3ccc(F)cc3)no2)CC1	16%[38.3 µM]	4%	-16%[10 µM]	22µM*
CCCC(=O)c1cc2ccccc2oc1=O	-1%	0%	13%	5%
Cc1ccc(C)c(N(CC(=O)NC2CCCC2)C(=O)c2oc(C(C)(C)C)cc2C)c1	-3%[38.3 µM]	-3%	1%[10 µM]	25µM*
COCCCn1c(=N)c(C(=O)NCc2ccco2)cc2c(=O)n3cccc(C)c3nc21	2%	-1%	.	.
FC(F)(F)c1cnc(NNC(=S)Nc2ccc(Cl)cc2)c(Cl)c1	11µM*	-3%	7%[10 µM]	11µM*
COc1ccc(C(=O)CSc2nnc(Cn3cnc4ccccc43)o2)cc1	1%	-1%	-12%[10 µM]	10µM*
COc1cc2c(cc1OC)n(CC(=O)c1ccc(C)cc1)c(=O)n1nc(CCn3nc(C)cc3C)nc21	0%	-1%	.	.
O=C(c1ccccc1)N1CCCCC(S(=O)(=O)c2ccc3ccccc3c2)C1=O (centres undefined)	5µM*	0%	-3%	-1%
Cn1c(CS(=O)Cc2c(Cl)cccc2Cl)nnc1SCc1c(Cl)cccc1Cl (centres undefined)	-2%[38.3 µM]	1%	0%[10 µM]	9%
CCCOc1ccc(OCC(=O)c2[nH]c(C)c(C(C)=O)c2C)cc1	-2%[38.3 µM]	0%	-6%	8.9µM*
COc1ccc(C2=NN(C(=O)c3cccs3)C(c3ccccc3O)C2)cc1 (centres undefined)	2%	?	?	-26%
O=C(NNC(=S)NC(=O)C12CC3CC(CC(C3)C1)C2)c1ccncc1	6%[38.3 µM]	-3%	3%[10 µM]	3.2µM*
CCCCCCOc1ccc(C(=O)n2cnc(N)n2)cc1	-3%[38.3 µM]	-1%	13µM*	.
CN(C)CCCNc1nc(N)c([N+](=O)[O-])c(NCc2ccccc2)n1	-1%	.	.	.
CN1/C(=C\C(=O)c2cncc(Br)c2)C(C)(C)c2ccccc21	2%	1%	7%[10 µM]	16µM*
CC1C/C(=C/c2cccn2C)C(=O)/C(=C/c2cccn2C)C1 (centres undefined)	26%	11µM*	22%	-33%
CN1C(=O)C(N=Nc2ccc([N+](=O)[O-])cc2)SC1=S (centres undefined)	45µM*	.	.	.
O=C(O)/C=C/C(O)c1ccc(Cl)cc1 (centres undefined)	0%	0%	3.2µM*	.
Cc1nn2c(NCc3ccccn3)c3c(nc2c1-c1ccccc1)CCC3	4%	22µM*	-41%[10 µM]	-29%[9.22 µM]
Cc1ccc(-c2oc3ccccc3c(=O)c2O)cc1	1%	1%	-13%	11µM*
C=CCSC(=C(C#N)C#N)c1cc2c([nH]1)CCCC2	-1%	11%	11µM*	?
Cc1nn(Cc2ccc(Cl)cc2Cl)c(C)c1NC(=O)c1sc2ccccc2c1Cl	10%	-2%	-18%	-10%
COc1ccc2[nH]c(=O)c(CN(CCN3CCCC3)C(=O)Nc3ccccc3Cl)cc2c1	0%	2%	-24%	?
Oc1ccccc1CNc1cnc2ccccc2c1	?	-1%	14%[10 µM]	35µM*
SMILES	PINK1 modulator	Epigenetic derep	HTT cytoprotect	HttQ103 aggreg
N#CC1=C(N)N2C(=C(C#N)C1c1cccc(Br)c1)Nc1ccccc12 (centres undefined)	3.2µM*	1%	-22%[10 µM]	?
CCOC(=O)[C@]12CCCC=C1N(Cc1ccc(Cl)cc1Cl)C(=O)[C@H](CC(=O)N1CCCC1)C2	1%	.	.	.
Cc1nc2cncnc2n(Cc2ccccc2Cl)c1=O	0%	.	-34%	.
COc1ccc(N(CC(=O)N/N=C(\C)CCc2ccccc2)S(=O)(=O)c2ccc(C)cc2)cc1	1%	2%	3.5µM*	11%[9.22 µM]
O=S(=O)(NCc1ccccc1)c1ccccc1NCc1ccc(Cl)cc1	30%	.	.	.
CCn1c(CC(=O)Nc2cccc(OC)c2)nnc1SCC(=O)N1CCN(c2ccccc2)CC1	2%[38.3 µM]	-2%	-38%[0.074 µM]	13%
